# An excerpt weighted towards active compounds, which were near 10% of everything screened.
# VP16 counter: VP16 counterscreen qHTS for inhibitors of ROR gamma transcriptional activity. Drosophila S2 Gal4-VP16 UAS-luciferase, luminescence, 20 h. Potency, µM (series often up to 53.6 µM), hits mostly inhibitors. 310,000 tested, 3.5% active. AID 2546, 2010;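 further: Gal4-VP16 expression switched on by copper sulfate through the metallothionein promoter; nearly all actives have a fitted effect of over 50% in size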
# MCF10A rereplic: A quantitative high throughput screen for small molecules that induce DNA re-replication in MCF 10a normal breast cells; MCF 10A DNA re-replication, Hoechst nuclear intensity, 48 h; Potency, µM (top dose mostly 46.1 µM), usual class: activators; 350,000 tested, 2.9% active; AID 624296, 2012; further: nearly all actives have a fitted effect of over 50% in size
# RORgamma inh: qHTS for inhibitors of ROR gamma transcriptional activity; 310,000 tested, 5.4% active; Drosophila S2 Gal4-RORgamma UAS-luciferase reporter, 20 h; Potency, µM (doses to about 53.6 µM), hits mostly inhibitors; AID 2551, 2010; further: nearly all actives have a fitted effect of over 60% in size
#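 Read-out: Photinus luciferase luminescence; inhibitors lower reporter signal. Insect Schneider cells with Gal4-ROR gamma fusion under metallothionein promoter, UAS reporter; 700 uM final copper sulfate induction, 20 hr, ambient temperature.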
# SW480 rerep: A quantitative high throughput screen for small molecules that induce DNA re-replication in SW480 colon adenocarcinoma cells; AID 624297, 2012; 340,000 tested, 1.8% active; Potency, µM (highest dose often 46.1 µM), hits mostly activators; SW480 DNA re-replication, Hoechst DNA content imaging, 48 h; further: nearly all actives have a fitted effect of over 55% in size
#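 First, 250 cells per well were seeded. Next, compound or vehicle (23 nL) was pinned in, plates sat 48 hr at 37 C. Finally Hoechst was added for 40 min before fluorescence scanning.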
# ELG1 DNA repair: qHTS screen for small molecules that inhibit ELG1-dependent DNA repair in human embryonic kidney (HEK293T) cells expressing luciferase-tagged ELG1. HEK293T ELG1-luciferase reporter, luminescence, 16 h; DNA damage induced by 5-fluorouridine. Potency, µM (doses to about 46.1 µM), most hits filed as inhibitors. 330,000 tested, 2.3% active. AID 504467, 2011; further: nearly all actives have a fitted effect of over 55% in size
#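 HEK293T cells expressing luciferase-tagged ELG1 (2,000/well) received 5-Fluorouridine plus compound or DMSO for 16 hr at 37 °C. Luciferase was read by ONE-Glo luminescence after 30 min at room temperature.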
# ELG1 FLuc counter: qHTS screen for small molecules that inhibit ELG1-dependent DNA repair: Hit Confirmation in Cell-Based Luciferin Assay | shares compounds with ELG1 DNA repair | cell-free firefly luciferase luminescence counter-screen, ViewLux | Potency, µM (highest dose often 46.1 µM), most hits filed as inhibitors | 350 tested, 3% active | AID 624247, 2012
# ELG1-Luc inh: HTS assay for small molecules that inhibit ELG1-dependent DNA repair in human embryonic kidney (HEK293T) cells expressing luciferase-tagged ELG1: Hit Confirmation. HEK293T ELG1-luciferase levels, luminescence; cells co-treated with 5-fluorouridine. 670 tested, 68% active. shares compounds with ELG1 DNA repair. Potency, µM (titrated, usually from 46.1 µM), usual class: inhibitors; further: nearly all actives have a fitted effect of over 55% in size
# ELG1-Luc MMS: inhibits ELG1-dependent repair under MMS stimulation in HEK293T cells | shares compounds with ELG1 DNA repair | HEK293T luciferase-tagged ELG1 level, MMS stimulated | Potency, µM (doses to about 46.1 µM), most hits filed as inhibitors | 670 tested, 53% active | AID 624249; further: nearly all actives have a fitted effect of over 60% in size
# ELG1 5-FU: qHTS screen for small molecules that inhibit ELG1-dependent DNA repair: Hit Confirmation with 5FU Viability; Potency, µM (highest dose often 46.1 µM), usual class: cytotoxic; 670 tested, under 10 active; shares compounds with ELG1 DNA repair; cell viability with 5-FU, ELG1-dependent repair;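 further: ELG1-luc HEK293T cells cotreated with 5-fluorouridine at 10 µM final; viability measured 16 h after compound addition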
# ELG1 MMS viab: qHTS screen for small molecules that inhibit ELG1-dependent DNA repair: Hit Confirmation with MMS Viability | shares compounds with ELG1 DNA repair | Cell viability with MMS, ELG1-dependent DNA repair | Potency, µM (titrated, usually from 46.1 µM), most hits filed as cytotoxic | 670 tested, 33% active | AID 624251, 2012;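 further: ELG1-luc HEK293T cells co-treated with 10 µM MMS; viability read 16 h after compound addition; nearly all actives have a fitted effect of over 60% in size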
# ELG1 unstim viab: qHTS screen for small molecules that inhibit ELG1-dependent DNA repair: Hit Confirmation with Unstimulated Viability Assay; cell viability counter-screen, unstimulated, luminescence; Potency, µM (doses to about 45.9 µM), actives largely listed as cytotoxic; AID 624252, 2012; 900 tested, 8% active; shares compounds with ELG1 DNA repair;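 further: compound exposure lasted 16 hours before reading; nearly all actives have a fitted effect of over 55% in size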
# FLuc enzyme: qHTS screen for small molecules that inhibit ELG1-dependent DNA repair: Hit Confirmation in Biochemical Luciferin Assay. shares compounds with ELG1 DNA repair. purified firefly luciferase, luminescence counter-screen. Potency, µM (series often up to 57.5 µM), usual class: inhibitors. 350 tested, 10% active. AID 624253, 2012
# Hits are given with their value; - = inactive; ? = inconclusive; . = no result given; [ ] = remark or other dose. The call rests on the fitted dose curve; in most records, active means well fitted curve in the direction sought with a large enough effect; inconclusive means small, poorly fitted or top-dose-only effect, or another doubt; inactive means no such curve, though single readings can be large; an effect the other way counts as inactive or inconclusive.
SMILES,VP16 counter,MCF10A rereplic,RORgamma inh,SW480 rerep,ELG1 DNA repair,ELG1-Luc inh,ELG1-Luc MMS,ELG1 5-FU,ELG1 MMS viab,ELG1 unstim viab,others
Cc1c2cnn(CC(=O)NCCN3CCOCC3)c(=O)c2c(C)n1Cc1ccccc1F,.,-,.,-,.,.,.,.,.,.,
O=C(NC(=S)Nc1nc2ccccc2s1)c1cccs1,?,-,?,-,?,.,.,.,.,.,
CC(=O)OCC1=C[C@H]2[C@@H]3C(C)(C)[C@]3(OC(C)=O)C[C@@H](C)[C@]2(O)[C@@H]2C=C(C)C(=O)[C@@]2(O)C1,-,.,-,.,.,.,.,.,.,?,
CN(C)c1nc(-c2ccccc2)c2cc(Cl)ccc2n1,-,-,-,-,-,.,.,.,.,.,
O=C(O)c1ccccc1NC(=S)NC(=O)c1cccc2ccccc12,-,-,-,-,-,.,.,.,.,.,
Cn1cc(Cl)c(-c2n[nH]c(=S)n2-c2ccccc2)n1,-,-,-,-,-,.,.,.,.,.,
Cn1c(=O)c2[nH]c(CN(Cc3ccccc3)Cc3ccccc3)nc2n(C)c1=O,-,-,-,-,4.1µM,7.9µM,?,-,?,?,
COc1ccc(NC(=O)C2CCN(c3ncnc4c3nc3n4CCCCC3)CC2)cc1Cl,-,-,-,?,1.8µM,3.2µM,?,?,?,?,ELG1 FLuc counter=-;FLuc enzyme=-
COc1ccc(OC)c(Nc2nc(NCc3ccco3)nc(N)c2[N+](=O)[O-])c1,-,?,-,-,?,0.63µM,-,?,-,-,
N#C/C(=C\c1cccnc1)c1ccccn1,-,-,-,-,?,.,.,.,.,-,ELG1 FLuc counter=-;FLuc enzyme=-
Cc1cccc(Cn2cc(SCC(=O)Nc3nccs3)c3ccccc32)c1,?,-,?,-,?,.,.,.,.,-,ELG1 FLuc counter=-;FLuc enzyme=2.9µM
O=C(c1cc2ccccc2[nH]1)c1cc2cc(O)ccc2[nH]1,.,.,.,.,.,.,.,.,.,-,
COC(=O)c1ccc(OCC2c3cc(OC)c(OC)cc3CCN2C(C)=O)cc1 (configuration not stated),-,-,-,-,6.5µM,10µM,?,?,?,?,ELG1 FLuc counter=-;FLuc enzyme=-
Cc1ccc(C)c(C(=O)Nc2ccncc2)c1,-,?,-,-,?,.,.,.,.,.,
CS(=O)(=O)N1CCC2(CCCN(c3ncccn3)C2)CC1,-,.,-,.,.,.,.,.,.,.,
CC(=O)c1c(C)[nH]c(C(=O)Nc2cccc(S(=O)(=O)N3CCCC3)c2)c1C,.,?,.,-,?,.,.,.,.,?,
CCOC(=O)CCSc1nc(N2CCOCC2)c2c(c1C#N)CC(C)(C)OC2,-,-,-,-,1µM,4.5µM,-,?,-,-,ELG1 FLuc counter=-;FLuc enzyme=-
CCNc1nc(SC(C)C(=O)Nc2ccccc2)nc(N2CCOCC2)n1 (configuration not stated),-,-,-,-,-,.,.,.,.,.,
COc1ccc(CCN2C(=O)C3C4C=CC(C3C2=O)C2C(=O)N(CCc3ccc(OC)c(OC)c3)C(=O)C42)cc1OC (configuration not stated),8.9µM,-,-,-,3.3µM,?,6.3µM,-,5µM,?,
CCOCCCNC(=O)C(c1ccccc1)N(Cc1cccs1)C(=O)CNC(C)=O (configuration not stated),-,-,-,-,-,.,.,.,.,.,
CCOC(=O)/C=C/C(=O)Nc1ccc(-c2nnc3n2CCCCC3)cc1,-,?,-,-,-,.,.,.,.,.,
CC(C)(C)OC(=O)NCc1ccc(NC(=O)c2nc[nH]c2C(=O)NCCCCNC(=O)c2[nH]cnc2C(=O)Nc2ccc(CNC(=O)OC(C)(C)C)cc2)cc1,.,-,.,-[9.22 µM],0.92µM,1.1µM,1.3µM,-,?,?,ELG1 FLuc counter=?;FLuc enzyme=-
CCCC(=O)Nc1nn(C)c2nc3ccc(C)cc3cc12,-,-,-,?,-,.,.,.,.,.,
CCc1ccccc1NC(=O)CNC(=O)c1ccc(OCc2cn3ccccc3n2)cc1,.,-,.,-,?,.,.,.,.,.,
Cc1ccc(S(=O)(=O)N2CCC(C(=O)N/N=C/c3cccnc3)CC2)cc1,-,-,-,-,-,.,.,.,.,.,
SMILES,VP16 counter,MCF10A rereplic,RORgamma inh,SW480 rerep,ELG1 DNA repair,ELG1-Luc inh,ELG1-Luc MMS,ELG1 5-FU,ELG1 MMS viab,ELG1 unstim viab,others
C[C@@H](OC(=O)N1CCCCC1)[C@H]1O[C@]2(C)CCCC[C@H]1O2,.,-,.,-,-,.,.,.,.,.,
CC(C)(C)OC(=O)NCc1ccc(NC(=O)c2nc[nH]c2C(=O)NCCCCCCNC(=O)c2[nH]cnc2C(=O)Nc2ccc(CNC(=O)OC(C)(C)C)cc2)cc1,.,?,.,-,2.3µM,1.1µM,25µM,?,?,?,
Cc1nc(N2CCN(S(=O)(=O)c3ccc(F)cc3)CC2)c2c(C)c(C)sc2n1,-,-,-,-,-,-,-,-,-,-,ELG1 FLuc counter=-;FLuc enzyme=-
CN1CCN(c2nc(-c3ccncc3)nc3ccccc23)CC1,-,?,-,?,-,?,?,-,-,?,ELG1 FLuc counter=-;FLuc enzyme=-
Cc1ccc(-n2nc3c(=O)n(CC(=O)NCCc4ccccc4C)nc(C)c3c2C)cc1,-,-,-,-,3.7µM,?,10µM,-,10µM,?,
Cc1ccc(-c2csc(=Nc3cccnc3)n2CCCn2ccnc2)cc1C,?,?,?,-,2.9µM,4µM,6.3µM,-,10µM,22µM,ELG1 FLuc counter=?;FLuc enzyme=-
COc1ccc(-c2noc(CNC(=O)CCCN3C(=O)[C@H]4CC=CC[C@H]4C3=O)n2)cc1,-,-,-,-,?,.,.,.,.,.,
CCOC(=O)c1c(NC(=O)CCl)sc(CN(C)C)c1-c1ccccc1,?,?,?,?,-,.,.,.,.,.,

# Compound activity: PubChem, National Center for Advancing Translational Sciences (NCATS)
